# Legend:
# [1] = molecular target: T1, Testis-specific serine/threonine-protein kinase 2 (Homo sapiens) (UniProt Q96PF2); conditions: at 10 µM
# T1 sequence (whole entry): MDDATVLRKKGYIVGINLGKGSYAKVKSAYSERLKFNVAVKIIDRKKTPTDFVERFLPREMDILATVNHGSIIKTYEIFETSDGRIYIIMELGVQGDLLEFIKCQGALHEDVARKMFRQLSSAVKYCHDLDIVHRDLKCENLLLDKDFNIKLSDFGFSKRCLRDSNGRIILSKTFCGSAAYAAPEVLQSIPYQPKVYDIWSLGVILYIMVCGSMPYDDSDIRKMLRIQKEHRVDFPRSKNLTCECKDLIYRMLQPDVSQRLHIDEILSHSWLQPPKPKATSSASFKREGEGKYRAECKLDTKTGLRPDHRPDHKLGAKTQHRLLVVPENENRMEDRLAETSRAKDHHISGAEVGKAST
# [2] = molecular target: T2, Tyrosine-protein kinase Tec (Homo sapiens) (UniProt P42680); conditions: at 10 µM
# T2 sequence (whole entry): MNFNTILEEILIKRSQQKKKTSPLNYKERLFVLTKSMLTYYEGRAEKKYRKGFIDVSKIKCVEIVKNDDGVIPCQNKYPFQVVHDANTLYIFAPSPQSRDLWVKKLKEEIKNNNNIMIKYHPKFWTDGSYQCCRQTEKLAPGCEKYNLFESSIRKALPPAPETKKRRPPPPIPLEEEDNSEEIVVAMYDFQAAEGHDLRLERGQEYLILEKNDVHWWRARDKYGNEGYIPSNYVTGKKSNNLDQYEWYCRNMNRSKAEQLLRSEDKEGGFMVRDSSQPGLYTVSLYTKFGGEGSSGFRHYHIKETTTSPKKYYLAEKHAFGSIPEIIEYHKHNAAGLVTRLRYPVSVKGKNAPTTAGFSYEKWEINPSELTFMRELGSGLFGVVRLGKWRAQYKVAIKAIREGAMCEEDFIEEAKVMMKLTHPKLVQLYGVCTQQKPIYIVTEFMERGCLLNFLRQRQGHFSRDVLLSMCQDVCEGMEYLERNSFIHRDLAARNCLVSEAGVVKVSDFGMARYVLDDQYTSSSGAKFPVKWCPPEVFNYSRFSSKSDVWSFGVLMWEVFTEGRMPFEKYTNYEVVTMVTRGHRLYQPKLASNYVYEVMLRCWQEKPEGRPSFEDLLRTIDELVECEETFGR
# [3] = molecular target: Angiopoietin-1 receptor (Homo sapiens) (UniProt Q02763); conditions: at 1 µM
# [4] = molecular target: Angiopoietin-1 receptor (Homo sapiens) (UniProt Q02763); conditions: at 10 µM
# [5] = molecular target: High affinity nerve growth factor receptor (Homo sapiens) (UniProt P04629); conditions: at 10 µM
# Sequence of High affinity nerve growth factor receptor (Homo sapiens) (P04629 33-796 limits assumed): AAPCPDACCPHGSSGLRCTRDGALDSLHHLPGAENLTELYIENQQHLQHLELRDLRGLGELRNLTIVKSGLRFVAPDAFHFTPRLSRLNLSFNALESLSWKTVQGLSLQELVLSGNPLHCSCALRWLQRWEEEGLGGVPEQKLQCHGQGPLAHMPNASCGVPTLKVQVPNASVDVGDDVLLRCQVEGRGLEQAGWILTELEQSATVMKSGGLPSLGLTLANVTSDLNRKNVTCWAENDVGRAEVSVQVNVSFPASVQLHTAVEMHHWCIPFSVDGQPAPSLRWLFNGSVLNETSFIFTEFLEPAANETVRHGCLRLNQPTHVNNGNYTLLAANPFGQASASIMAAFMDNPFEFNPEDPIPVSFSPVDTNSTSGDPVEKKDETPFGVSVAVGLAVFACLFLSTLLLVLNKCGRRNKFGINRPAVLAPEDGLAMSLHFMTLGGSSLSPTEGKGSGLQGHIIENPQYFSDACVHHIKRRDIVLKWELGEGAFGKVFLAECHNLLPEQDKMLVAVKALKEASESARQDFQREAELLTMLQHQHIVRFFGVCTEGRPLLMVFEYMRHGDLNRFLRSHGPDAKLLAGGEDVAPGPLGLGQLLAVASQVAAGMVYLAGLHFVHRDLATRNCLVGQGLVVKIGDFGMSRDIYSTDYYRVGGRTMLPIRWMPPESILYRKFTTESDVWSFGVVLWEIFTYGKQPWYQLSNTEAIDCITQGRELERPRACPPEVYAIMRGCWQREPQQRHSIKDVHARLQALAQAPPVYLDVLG
# [6] = molecular target: BDNF/NT-3 growth factors receptor (Homo sapiens) (UniProt Q16620); conditions: at 1 µM
# Sequence of BDNF/NT-3 growth factors receptor (Homo sapiens) (Q16620 32-822 limits assumed): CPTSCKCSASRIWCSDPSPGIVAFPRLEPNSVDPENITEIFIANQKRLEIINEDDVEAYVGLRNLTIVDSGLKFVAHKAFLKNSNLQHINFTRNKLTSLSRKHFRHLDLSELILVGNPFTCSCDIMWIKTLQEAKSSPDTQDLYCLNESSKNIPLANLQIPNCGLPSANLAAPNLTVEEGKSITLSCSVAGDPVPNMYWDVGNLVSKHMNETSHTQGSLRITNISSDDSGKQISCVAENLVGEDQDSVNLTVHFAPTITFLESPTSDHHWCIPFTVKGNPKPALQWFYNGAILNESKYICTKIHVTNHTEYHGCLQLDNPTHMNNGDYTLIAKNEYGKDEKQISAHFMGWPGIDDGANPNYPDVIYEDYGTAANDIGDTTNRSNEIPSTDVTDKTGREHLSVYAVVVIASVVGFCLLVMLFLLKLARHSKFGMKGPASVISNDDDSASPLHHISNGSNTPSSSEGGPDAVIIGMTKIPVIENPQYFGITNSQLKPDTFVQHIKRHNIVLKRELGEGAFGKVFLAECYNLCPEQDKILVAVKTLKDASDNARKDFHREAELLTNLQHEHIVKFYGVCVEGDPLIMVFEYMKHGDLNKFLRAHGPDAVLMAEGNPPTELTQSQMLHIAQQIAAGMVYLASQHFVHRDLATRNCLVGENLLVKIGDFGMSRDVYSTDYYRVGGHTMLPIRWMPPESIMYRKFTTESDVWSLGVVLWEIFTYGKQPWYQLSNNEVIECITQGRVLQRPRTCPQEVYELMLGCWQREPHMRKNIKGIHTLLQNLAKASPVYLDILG
# [7] = molecular target: BDNF/NT-3 growth factors receptor (Homo sapiens) (UniProt Q16620); conditions: at 10 µM
# [8] = molecular target: T3, Tyrosine-protein kinase TXK (Homo sapiens) (UniProt P42681); conditions: at 1 µM
# T3 sequence (whole entry): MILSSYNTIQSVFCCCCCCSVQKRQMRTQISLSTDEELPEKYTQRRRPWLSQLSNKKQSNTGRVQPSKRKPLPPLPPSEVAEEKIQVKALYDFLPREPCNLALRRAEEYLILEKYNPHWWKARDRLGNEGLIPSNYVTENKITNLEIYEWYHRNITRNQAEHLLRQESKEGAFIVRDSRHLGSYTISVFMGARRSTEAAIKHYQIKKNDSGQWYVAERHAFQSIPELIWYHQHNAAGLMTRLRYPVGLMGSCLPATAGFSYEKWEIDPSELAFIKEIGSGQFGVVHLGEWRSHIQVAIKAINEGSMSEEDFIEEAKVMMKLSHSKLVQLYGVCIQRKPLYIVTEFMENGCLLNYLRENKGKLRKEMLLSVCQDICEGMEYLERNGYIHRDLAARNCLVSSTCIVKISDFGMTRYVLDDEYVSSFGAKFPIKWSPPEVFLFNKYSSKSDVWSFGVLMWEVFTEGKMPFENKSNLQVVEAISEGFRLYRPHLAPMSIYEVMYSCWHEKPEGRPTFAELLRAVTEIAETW
# [9] = molecular target: T3, Tyrosine-protein kinase TXK (Homo sapiens); conditions: at 10 µM
# [10] = molecular target: Serine/threonine-protein kinase VRK2 (Homo sapiens) (UniProt Q86Y07); conditions: at 10 µM
# Sequence of Serine/threonine-protein kinase VRK2 (Homo sapiens) (Q86Y07 whole entry): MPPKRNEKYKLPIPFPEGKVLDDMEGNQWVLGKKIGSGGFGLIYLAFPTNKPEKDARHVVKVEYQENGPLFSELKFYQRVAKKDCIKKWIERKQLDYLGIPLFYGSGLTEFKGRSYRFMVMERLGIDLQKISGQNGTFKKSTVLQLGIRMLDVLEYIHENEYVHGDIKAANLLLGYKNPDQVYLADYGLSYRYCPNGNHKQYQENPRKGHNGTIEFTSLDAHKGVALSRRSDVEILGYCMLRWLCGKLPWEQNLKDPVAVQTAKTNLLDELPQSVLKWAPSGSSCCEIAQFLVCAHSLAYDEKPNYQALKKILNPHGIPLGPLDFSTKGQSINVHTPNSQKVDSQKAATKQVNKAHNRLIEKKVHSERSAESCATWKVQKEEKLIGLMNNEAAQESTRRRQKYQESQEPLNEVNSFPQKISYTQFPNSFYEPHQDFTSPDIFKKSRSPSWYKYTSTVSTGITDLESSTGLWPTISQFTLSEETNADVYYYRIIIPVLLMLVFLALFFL
# [11] = molecular target: T2, Tyrosine-protein kinase Tec (Homo sapiens); conditions: at 1 µM
# [12] = molecular target: High affinity nerve growth factor receptor (Homo sapiens) (UniProt P04629); conditions: at 1 µM
# [13] = molecular target: T4, Serine/threonine-protein kinase ULK2 (Homo sapiens) (UniProt Q8IYT8); conditions: at 10 µM
# T4 sequence (whole entry): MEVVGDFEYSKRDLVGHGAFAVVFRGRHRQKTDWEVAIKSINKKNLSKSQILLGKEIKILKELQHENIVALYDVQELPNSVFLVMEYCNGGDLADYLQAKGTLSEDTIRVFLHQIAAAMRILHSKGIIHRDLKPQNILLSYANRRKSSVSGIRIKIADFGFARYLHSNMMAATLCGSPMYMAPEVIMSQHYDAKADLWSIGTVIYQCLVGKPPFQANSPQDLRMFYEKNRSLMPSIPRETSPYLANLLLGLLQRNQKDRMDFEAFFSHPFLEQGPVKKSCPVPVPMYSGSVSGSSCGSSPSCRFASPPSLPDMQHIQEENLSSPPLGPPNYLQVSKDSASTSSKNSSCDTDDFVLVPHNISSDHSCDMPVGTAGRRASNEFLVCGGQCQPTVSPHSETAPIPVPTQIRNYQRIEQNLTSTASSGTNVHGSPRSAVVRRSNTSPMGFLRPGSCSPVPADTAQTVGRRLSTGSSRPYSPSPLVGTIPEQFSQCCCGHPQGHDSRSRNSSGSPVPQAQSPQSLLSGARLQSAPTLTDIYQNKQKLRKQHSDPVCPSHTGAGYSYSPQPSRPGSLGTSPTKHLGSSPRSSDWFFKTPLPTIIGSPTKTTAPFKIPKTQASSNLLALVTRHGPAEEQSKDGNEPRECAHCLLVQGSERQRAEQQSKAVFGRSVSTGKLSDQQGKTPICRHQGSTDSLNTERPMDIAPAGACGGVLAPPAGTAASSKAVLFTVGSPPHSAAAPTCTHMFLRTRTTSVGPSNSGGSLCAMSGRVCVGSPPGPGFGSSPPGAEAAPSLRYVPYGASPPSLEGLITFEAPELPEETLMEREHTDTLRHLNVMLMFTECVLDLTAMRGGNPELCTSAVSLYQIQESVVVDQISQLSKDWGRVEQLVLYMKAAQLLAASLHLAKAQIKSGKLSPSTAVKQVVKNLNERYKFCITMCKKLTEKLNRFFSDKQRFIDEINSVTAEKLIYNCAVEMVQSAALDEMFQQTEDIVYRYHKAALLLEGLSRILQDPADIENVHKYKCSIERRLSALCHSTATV
# [14] = molecular target: T5, Serine/threonine-protein kinase ULK3 (Homo sapiens) (UniProt Q6PHR2); conditions: at 1 µM
# T5 sequence (whole entry): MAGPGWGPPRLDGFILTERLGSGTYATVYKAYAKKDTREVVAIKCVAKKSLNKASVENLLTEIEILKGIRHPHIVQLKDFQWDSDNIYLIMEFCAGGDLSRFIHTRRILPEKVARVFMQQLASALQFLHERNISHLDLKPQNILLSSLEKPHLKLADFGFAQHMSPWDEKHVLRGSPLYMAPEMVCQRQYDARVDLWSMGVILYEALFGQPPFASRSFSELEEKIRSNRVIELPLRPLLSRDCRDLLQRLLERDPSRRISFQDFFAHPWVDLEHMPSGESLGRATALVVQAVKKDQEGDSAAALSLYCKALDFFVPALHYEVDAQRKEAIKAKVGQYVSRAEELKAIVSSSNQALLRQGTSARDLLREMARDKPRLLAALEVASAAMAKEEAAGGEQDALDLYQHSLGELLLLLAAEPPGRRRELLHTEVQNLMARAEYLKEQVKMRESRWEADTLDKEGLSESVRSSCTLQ
# [15] = molecular target: T5, Serine/threonine-protein kinase ULK3 (Homo sapiens); conditions: at 10 µM
# [16] = molecular target: Serine/threonine-protein kinase VRK2 (Homo sapiens) (UniProt Q86Y07); conditions: at 1 µM
# [17] = molecular target: Serine/threonine-protein kinase WNK2 (Homo sapiens) (UniProt Q9Y3S1); conditions: at 1 µM;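 also: residual WNK2 kinase activity expressed as percent of uninhibited control, assayed in MOPS buffer at pH 7.0 containing EDTA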
# Sequence of Serine/threonine-protein kinase WNK2 (Homo sapiens) (Q9Y3S1 whole entry): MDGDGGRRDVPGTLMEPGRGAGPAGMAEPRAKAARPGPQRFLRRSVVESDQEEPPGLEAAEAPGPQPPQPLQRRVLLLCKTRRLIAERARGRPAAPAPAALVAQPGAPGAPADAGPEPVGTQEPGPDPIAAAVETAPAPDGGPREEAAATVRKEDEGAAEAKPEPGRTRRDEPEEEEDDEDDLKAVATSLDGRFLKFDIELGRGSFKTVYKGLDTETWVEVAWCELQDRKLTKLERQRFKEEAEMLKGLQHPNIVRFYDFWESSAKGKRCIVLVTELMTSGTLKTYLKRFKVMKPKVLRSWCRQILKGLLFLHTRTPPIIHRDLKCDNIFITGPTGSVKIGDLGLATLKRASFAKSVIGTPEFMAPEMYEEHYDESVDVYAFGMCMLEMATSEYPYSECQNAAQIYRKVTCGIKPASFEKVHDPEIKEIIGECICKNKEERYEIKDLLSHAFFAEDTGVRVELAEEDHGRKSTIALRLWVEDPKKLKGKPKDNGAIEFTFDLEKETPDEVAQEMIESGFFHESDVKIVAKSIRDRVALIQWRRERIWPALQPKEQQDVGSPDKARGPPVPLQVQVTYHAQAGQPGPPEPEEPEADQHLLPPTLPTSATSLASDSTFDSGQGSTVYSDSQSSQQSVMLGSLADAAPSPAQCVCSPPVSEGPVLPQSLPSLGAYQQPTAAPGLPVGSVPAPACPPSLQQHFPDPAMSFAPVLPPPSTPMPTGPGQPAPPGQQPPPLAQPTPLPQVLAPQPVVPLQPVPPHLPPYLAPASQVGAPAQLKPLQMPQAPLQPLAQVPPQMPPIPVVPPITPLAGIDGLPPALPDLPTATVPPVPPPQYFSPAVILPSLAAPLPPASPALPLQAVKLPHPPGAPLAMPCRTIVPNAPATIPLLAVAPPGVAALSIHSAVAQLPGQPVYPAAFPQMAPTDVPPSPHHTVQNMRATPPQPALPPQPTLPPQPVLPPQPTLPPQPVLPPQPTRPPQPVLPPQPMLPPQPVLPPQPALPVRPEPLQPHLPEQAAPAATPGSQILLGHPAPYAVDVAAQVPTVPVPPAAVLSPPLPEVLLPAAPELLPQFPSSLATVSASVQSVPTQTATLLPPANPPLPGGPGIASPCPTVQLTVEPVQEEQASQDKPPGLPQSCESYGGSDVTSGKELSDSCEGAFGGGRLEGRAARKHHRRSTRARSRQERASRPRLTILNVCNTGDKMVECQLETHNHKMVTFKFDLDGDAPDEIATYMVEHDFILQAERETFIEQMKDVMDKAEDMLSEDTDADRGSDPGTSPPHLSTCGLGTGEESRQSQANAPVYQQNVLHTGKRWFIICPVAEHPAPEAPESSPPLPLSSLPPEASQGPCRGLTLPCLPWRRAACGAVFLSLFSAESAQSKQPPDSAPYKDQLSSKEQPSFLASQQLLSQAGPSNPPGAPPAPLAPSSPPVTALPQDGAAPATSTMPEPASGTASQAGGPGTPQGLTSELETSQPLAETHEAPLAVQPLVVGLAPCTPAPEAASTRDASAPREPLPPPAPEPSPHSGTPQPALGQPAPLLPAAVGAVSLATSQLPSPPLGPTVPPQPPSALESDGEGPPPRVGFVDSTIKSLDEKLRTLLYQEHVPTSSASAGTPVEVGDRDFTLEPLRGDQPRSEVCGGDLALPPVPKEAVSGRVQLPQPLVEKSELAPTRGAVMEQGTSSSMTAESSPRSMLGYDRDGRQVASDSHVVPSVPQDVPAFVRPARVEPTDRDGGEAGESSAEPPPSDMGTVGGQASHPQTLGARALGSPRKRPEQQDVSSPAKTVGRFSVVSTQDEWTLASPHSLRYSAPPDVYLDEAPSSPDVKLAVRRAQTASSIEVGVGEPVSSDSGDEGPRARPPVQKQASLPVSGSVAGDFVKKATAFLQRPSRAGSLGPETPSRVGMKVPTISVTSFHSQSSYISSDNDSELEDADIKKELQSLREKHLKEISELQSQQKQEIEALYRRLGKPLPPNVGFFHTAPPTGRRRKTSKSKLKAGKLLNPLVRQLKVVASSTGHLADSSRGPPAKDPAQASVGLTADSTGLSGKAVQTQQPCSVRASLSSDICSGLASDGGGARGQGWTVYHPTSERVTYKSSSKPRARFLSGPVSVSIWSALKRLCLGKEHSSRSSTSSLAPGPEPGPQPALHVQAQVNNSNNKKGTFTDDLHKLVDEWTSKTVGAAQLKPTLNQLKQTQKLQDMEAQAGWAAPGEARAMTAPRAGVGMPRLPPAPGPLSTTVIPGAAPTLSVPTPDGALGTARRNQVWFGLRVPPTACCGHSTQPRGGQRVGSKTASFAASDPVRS
# [18] = molecular target: T4, Serine/threonine-protein kinase ULK2 (Homo sapiens); conditions: at 1 µM
# [19] = molecular target: T6, Testis-specific serine/threonine-protein kinase 1 (Homo sapiens) (UniProt Q9BXA7); conditions: at 10 µM
# T6 sequence (whole entry): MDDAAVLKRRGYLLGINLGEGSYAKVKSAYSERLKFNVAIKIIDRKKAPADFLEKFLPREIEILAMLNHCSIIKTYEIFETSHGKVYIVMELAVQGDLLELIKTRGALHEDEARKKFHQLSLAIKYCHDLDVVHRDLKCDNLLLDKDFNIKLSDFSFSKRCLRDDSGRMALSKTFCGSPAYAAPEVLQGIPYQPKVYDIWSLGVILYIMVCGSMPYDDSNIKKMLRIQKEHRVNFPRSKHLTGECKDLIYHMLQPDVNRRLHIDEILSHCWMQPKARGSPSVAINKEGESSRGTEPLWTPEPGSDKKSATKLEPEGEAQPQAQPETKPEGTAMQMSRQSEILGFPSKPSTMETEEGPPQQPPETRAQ
compound,measurement,setting,value
CSc1nc(-c2ccc(F)cc2)c(-c2ccnc(NC(C)c3ccccc3)c2)[nH]1 (configuration not stated),residual activity,[1],101%
same,residual activity,[2],63%
same,residual activity,[3],91%
same,residual activity,[4],41%
same,residual activity,[5],39%
same,residual activity,[6],3%
same,residual activity,[7],1%
same,residual activity,[8],86%
same,residual activity,[9],86%
same,residual activity,[10],93%
Nc1nc(Nc2ccc(S(N)(=O)=O)cc2)nn1C(=O)c1c(F)cccc1F,residual activity,[1],76%
same,residual activity,[11],82%
same,residual activity,[2],34%
same,residual activity,[3],36%
same,residual activity,[4],0%
same,residual activity,[12],41%
same,residual activity,[5],5%
same,residual activity,[6],54%
same,residual activity,[7],5%
same,residual activity,[9],41%
same,residual activity,[13],39%
same,residual activity,[14],46%
same,residual activity,[15],9%
same,residual activity,[16],97% (inactive)
same,residual activity,[10],69%
same,residual activity,[17],96% (inactive)
O=C1NC(=O)C(c2c[nH]c3ccccc23)=C1c1c[nH]c2ccccc12,residual activity,[12],58%
same,residual activity,[5],8%
same,residual activity,[6],29%
same,residual activity,[7],24%
same,residual activity,[10],75%
CN([C@@H](Cc1ccc(OS(=O)(=O)c2cccc3cnccc23)cc1)C(=O)N1CCN(c2ccccc2)CC1)S(=O)(=O)c1cccc2cnccc12,residual activity,[4],72%
same,residual activity,[6],79%
same,residual activity,[7],50%
O=C(Nc1ccc(Cl)cc1)c1ccccc1NCc1ccncc1,residual activity,[4],79%
same,residual activity,[6],117%
same,residual activity,[7],99%
same,residual activity,[18],102%
O=C1NC(=O)c2c1c1c3ccccc3[nH]c1n1cncc21,residual activity,[1],85%
same,residual activity,[11],70%
same,residual activity,[2],65%
same,residual activity,[3],98%
same,residual activity,[4],79%
same,residual activity,[12],21%
same,residual activity,[5],9%
same,residual activity,[6],48%
same,residual activity,[7],20%
same,residual activity,[8],71%
same,residual activity,[9],79%
same,residual activity,[18],103%
same,residual activity,[13],86%
same,residual activity,[14],80%
same,residual activity,[15],70%
same,residual activity,[16],93% (inactive)
same,residual activity,[10],91%
same,residual activity,[17],82% (inactive)
O=C(c1ccccc1)c1ccc(N2CCOCC2)cc1O,residual activity,[1],99%
same,residual activity,[11],96%
same,residual activity,[2],77%
same,residual activity,[4],80%
same,residual activity,[12],76%
same,residual activity,[5],71%
same,residual activity,[6],131%
same,residual activity,[7],113%
same,residual activity,[8],82%
same,residual activity,[9],70%
same,residual activity,[13],94%
same,residual activity,[15],92%
same,residual activity,[16],98% (inactive)
same,residual activity,[10],94%
same,residual activity,[17],115% (inactive)
O=c1c(-c2ccc(F)cc2)c(-c2ccncc2)[nH]n1-c1ccc(Cl)cc1,residual activity,[19],78%
same,residual activity,[4],75%
same,residual activity,[13],102%
same,residual activity,[16],100% (inactive)
same,residual activity,[10],99%
N#C/C(=C\c1ccc(O)c(O)c1)C(=O)NCc1ccccc1,residual activity,[3],89%
same,residual activity,[4],71%
same,residual activity,[12],64%
same,residual activity,[5],-1%
same,residual activity,[7],102%
same,residual activity,[9],86%
same,residual activity,[13],85%
same,residual activity,[15],86%
N#C/C(=C1/Nc2ccccc2S1)c1ccnc(NCCc2cccnc2)n1,residual activity,[1],68%
same,residual activity,[11],79%
same,residual activity,[2],17%
same,residual activity,[12],56%
same,residual activity,[5],11%
same,residual activity,[6],76%
same,residual activity,[7],44%
same,residual activity,[17],63% (inactive)

# Reference: ChEMBL document CHEMBL2218924, “A broad activity screen in support of a chemogenomic map for kinase signalling research and drug discovery” (Biochem J, 2013)
